For 25 molecules, Potency results are on record in PubChem BioAssay (Tox21).

Molecules are shown by their SMILES. Several values for one entry are separate records, joined by “and”; a condition that tells them apart may be missing. Equal values may be shown once. Inconclusive results are not listed. Where a structure was tested more than once in an assay, its records may differ in their call. Activity calls are given as the source filed them. Unless noted, the call rests on the fitted dose curve; in most records, active means well fitted curve in the direction sought with a large enough effect in the repeat runs; inconclusive means weak or mixed curves; inactive means no such curve, though single readings can be large; an effect the other way counts as inactive or inconclusive.

A short description of test [1]: qHTS assay to identify small molecule antagonists of the thyroid receptor (TR) signaling pathway - cell viability counter screen (AID 743064). Further: nearly all actives have a fitted effect of over 50% in size. Summed up: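 Same-well viability check: GH3.TRE-Luc cells stimulated with 1 nM T3 alongside test compound for 23.5 h, followed by CellTiter-Fluor fluorescence.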
Test [2] can be described thus: qHTS assay to identify small molecule antagonists of the thyroid receptor (TR) signaling pathway (AID 743065). Further: nearly all actives have a fitted effect of over 55% in size. Put shortly: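 GH3.TRE-Luc rat pituitary cells carrying two TR response elements driving luciferase were plated for 4 h, given compound plus 1 nM T3 (final), and incubated 23.5 h at 37 C. ONE-Glo luminescence measured reporter inhibition; CellTiter-Fluor fluorescence tracked cytotoxicity.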
(In general: Quantitative high-throughput screening tests each substance at several concentrations.)

The test system of test [3] is thyroid hormone receptor (rat, GH3 cells). Kind of test: qHTS assay to identify small molecule agonists of the thyroid receptor (TR) signaling pathway (AID 743066; calls by dose curve).
In test [4] the target is Estrogen receptor (Homo sapiens) (UniProt P03372). Kind of test: qHTS assay to identify small molecule antagonists of the estrogen receptor alpha (ER-alpha) signaling pathway (AID 743069; active means well fitted curve in the direction sought with a large enough effect in the signal ratio in the repeat runs, not every such curve was filed as active; the % refers to the signal ratio). Summed up:
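Screening used a UAS-driven beta-lactamase reporter integrated into HEK293 cells expressing ER-alpha, stimulated with 17beta-estradiol alongside test compounds over 18 hr at 37C; signal came from LiveBLAzer B/G FRET fluorescence.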

Test [5] can be described thus: qHTS assay to identify small molecule antagonists of the estrogen receptor alpha (ER-alpha) signaling pathway - cell viability counter screen (AID 743074; calls by dose curve; further: nearly all actives have a fitted effect of over 45% in size).
Test [6] has as its target Estrogen receptor (Homo sapiens) (UniProt P03372). Kind of test: qHTS assay to identify small molecule agonists of the estrogen receptor alpha (ER-alpha) signaling pathway (AID 743075; calls by dose curve; further: potency means the concentration at half of the fitted maximal effect).
For test [7] the target is unchanged. Kind of test: qHTS assay to identify small molecule agonists of the estrogen receptor alpha (ER-alpha) signaling pathway using the BG1 cell line (AID 743079). Further: nearly all actives have a fitted effect of over 20% in size. Further: potency means the concentration at half of the fitted maximal effect. The settings on record: BG1Luc4E2 cells, ERE-luciferase agonist, 22 h; activation: at 70.3 µM (top of the series) unless noted.
Test [8] in a line: qHTS assay to identify small molecule antagonists of the estrogen receptor alpha (ER-alpha) signaling pathway using the BG1 cell line (AID 743080; calls by dose curve;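 further: BG1 cells stimulated with 17beta-estradiol alongside compound; nearly all actives have a fitted effect of over 25% in size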). Summed up: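 Luciferase inhibition measured with ONE-Glo after 30 min at RT in BG1Luc4E2 cells given test compounds and 17beta-estradiol for 21.5 h at 37 C; CellTiter-Fluor viability read in the same wells beforehand.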
A short description of test [9]: qHTS assay to identify small molecule antagonists of the estrogen receptor alpha (ER-alpha) signaling pathway using the BG1 cell line - cell viability counter screen (AID 743081).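 Further: compound given together with 17beta-estradiol as the ER stimulus; nearly all actives have a fitted effect of over 45% in size.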
The target of the next test is Aromatase (Homo sapiens) (UniProt P11511). In words: qHTS assay to identify aromatase inhibitors (AID 743083). Further: nearly all actives have a fitted effect of over 55% in size.
Chain of Aromatase (Homo sapiens) (P11511 whole entry, looked up): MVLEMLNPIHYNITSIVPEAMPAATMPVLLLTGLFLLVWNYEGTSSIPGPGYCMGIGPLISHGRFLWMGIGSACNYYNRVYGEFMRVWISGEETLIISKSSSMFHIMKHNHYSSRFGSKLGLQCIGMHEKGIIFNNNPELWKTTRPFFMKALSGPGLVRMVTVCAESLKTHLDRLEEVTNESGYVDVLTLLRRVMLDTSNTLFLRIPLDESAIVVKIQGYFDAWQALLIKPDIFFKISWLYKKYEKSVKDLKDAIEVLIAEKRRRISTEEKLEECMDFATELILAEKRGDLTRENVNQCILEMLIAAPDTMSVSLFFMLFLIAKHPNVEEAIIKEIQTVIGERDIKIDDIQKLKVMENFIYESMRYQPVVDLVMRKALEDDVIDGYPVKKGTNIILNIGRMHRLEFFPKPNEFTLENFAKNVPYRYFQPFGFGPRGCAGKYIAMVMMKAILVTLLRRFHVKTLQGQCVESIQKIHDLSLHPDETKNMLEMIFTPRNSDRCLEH

Chain of Estrogen receptor (Homo sapiens) (P03372 whole entry, looked up): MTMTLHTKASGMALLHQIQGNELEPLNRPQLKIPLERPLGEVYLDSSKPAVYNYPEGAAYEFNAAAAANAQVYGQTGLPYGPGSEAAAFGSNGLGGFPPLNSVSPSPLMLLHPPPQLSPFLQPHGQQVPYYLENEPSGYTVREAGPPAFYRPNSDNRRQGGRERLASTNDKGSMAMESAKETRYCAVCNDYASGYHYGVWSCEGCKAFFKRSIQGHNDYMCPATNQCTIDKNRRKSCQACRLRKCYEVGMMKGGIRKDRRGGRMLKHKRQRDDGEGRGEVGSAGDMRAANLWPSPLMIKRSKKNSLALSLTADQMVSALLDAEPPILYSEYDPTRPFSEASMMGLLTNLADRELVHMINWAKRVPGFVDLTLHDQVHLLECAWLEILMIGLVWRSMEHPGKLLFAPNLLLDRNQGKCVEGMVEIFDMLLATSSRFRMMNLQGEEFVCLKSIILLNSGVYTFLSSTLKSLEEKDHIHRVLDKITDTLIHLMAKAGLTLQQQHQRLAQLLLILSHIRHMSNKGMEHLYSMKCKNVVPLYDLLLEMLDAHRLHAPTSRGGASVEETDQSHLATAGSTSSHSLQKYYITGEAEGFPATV

`CCCCCCC(=O)O`: the Potency entry in test [1], in test [2], in [3], in [4], in [5] and in test [6] was “inactive” in each case. The Potency entry (in test [7]; in test [8]; in [9]; with Aromatase (Homo sapiens)) was “inactive” in each case.

As for `CC1(C)C(=O)N(Cl)C(=O)N1Cl`, the Potency entry in test [1], in test [2], in test [3], in test [5], in test [6] and in [8] was “inactive” in each case. The Potency result (in test [9]; in the test with Aromatase (Homo sapiens)) was “inactive” throughout. Further, the Potency in test [7] was 77 µM (active) and inactive.

For the molecule `OB(O)O`, the Potency result in test [1], in test [2], in [3], in test [5], in test [6] and in test [7] was “inactive” in each case. Further, the Potency entry (in [8]; in [9]; with Aromatase (Homo sapiens)) was “inactive” throughout.

As for `CC(C)c1ccc(C(C)C)cc1`, the Potency entry in test [1], in [2], in test [3], in [4], in [5] and in test [6] was “inactive” in each case. The Potency result (in [7]; in [8]; in test [9]; with Aromatase (Homo sapiens)) was “inactive” in each case.

For `OCC(CO)(CO)CO`, the Potency result in test [1], in test [2], in [3], in [5], in test [6] and in [7] was “inactive” throughout. Also, the Potency entry (in test [8]; in test [9]; in the test with Aromatase (Homo sapiens)) was “inactive” throughout.

For the molecule `Cc1cc(C)cc(O)c1`, the Potency entry in [1], in test [2], in test [3], in test [4], in test [5] and in [6] was “inactive” each time. In addition, the Potency result (in test [7]; in test [8]; in test [9]; in the test with Aromatase (Homo sapiens)) was “inactive” in each case.

Turning to `CC(C)=CCC/C(C)=C/C=O`, the Potency result in test [1], in test [2], in test [3], in test [5], in test [6] and in [7] was “inactive” in each case. Further, the Potency result (in test [8]; in test [9]; in the test with Aromatase (Homo sapiens)) was “inactive” each time.

Take `COc1c2ccoc2cc2oc(=O)ccc12`: the Potency entry in [1], in test [2], in test [3], in [5], in test [6] and in [7] was “inactive” in each case. The Potency entry (in [8]; in [9]; in the test with Aromatase (Homo sapiens)) was “inactive” in each case.

Take `C=CC(C)(C)C`: the Potency entry in [1], in [2], in test [3], in test [5], in [6] and in [7] was “inactive” in each case. Also, the Potency entry (in test [8]; in test [9]; in the test with Aromatase (Homo sapiens)) was “inactive” in each case.

Regarding `NC(N)=S`, the Potency result in test [1], in [2], in test [3], in test [4], in test [6] and in [7] was “inactive” each time. Further, the Potency result (in [8]; in test [9]; in the test with Aromatase (Homo sapiens)) was “inactive” throughout.

On to `CC(O)CNCC(C)O` (stereo unspecified), for which the Potency entry in [1], in [2], in [3], in test [4], in test [5] and in [6] was “inactive” in each case. Further, the Potency result (in [7]; in test [8]; in [9]; in the test with Aromatase (Homo sapiens)) was “inactive” throughout.

As to `CCc1cccc(O)c1`, the Potency entry in test [1], in test [2], in test [3], in test [5], in test [6] and in [7] was “inactive” in each case. Also, the Potency result (in test [8]; in test [9]; with Aromatase (Homo sapiens)) was “inactive” each time.

`CN1CCCC1=O`: the Potency entry in [1], in [2], in test [3], in [4], in test [5] and in test [6] was “inactive” in each case. For the same molecule, the Potency entry (in test [7]; in test [8]; in [9]; in the test with Aromatase (Homo sapiens)) was “inactive” each time.

Consider `CCCCCCCC(=O)O`, for which the Potency entry in [1], in test [2], in test [3], in test [4], in test [5] and in [6] was “inactive” each time. Besides, the Potency entry (in test [7]; in test [8]; in test [9]; with Aromatase (Homo sapiens)) was “inactive” throughout.

For the molecule `CC(C)(CO)CO`, the Potency entry in [1], in test [2], in [3], in [5], in test [7] and in test [8] was “inactive” throughout. Besides, the Potency entry (in test [9]; with Aromatase (Homo sapiens)) was “inactive” in each case. In addition, the Potency result in [6] was “inactive and 43.7 µM [activator] (active)”.

As for `Cc1cc(C)c(O)c(C)c1`, the Potency result in test [1], in test [2], in [3], in test [5], in [6] and in test [7] was “inactive” in each case. In addition, the Potency entry (in [8]; in test [9]; with Aromatase (Homo sapiens)) was “inactive” in each case.

Consider `C=CC(=O)NCOCCCC`, for which the Potency entry in test [1], in test [2], in test [3], in test [5], in [6] and in test [7] was “inactive” in each case. Moreover, the Potency entry (in test [8]; in test [9]; in the test with Aromatase (Homo sapiens)) was “inactive” each time.

Take `Nc1cccc(N)n1`: the Potency entry in test [1], in test [2], in test [3], in test [5], in test [6] and in test [7] was “inactive” in each case. Further, the Potency result (in test [8]; in test [9]; with Aromatase (Homo sapiens)) was “inactive” throughout.

With `Cc1ccccc1C=O`, the Potency result in test [1], in test [2], in test [3], in [5], in test [6] and in test [7] was “inactive” each time. The Potency result (in test [8]; in [9]; with Aromatase (Homo sapiens)) was “inactive” each time.

For `O=[N+]([O-])c1ccccc1C(F)(F)F`, the Potency entry in test [1], in test [2], in test [3], in test [4], in [5] and in test [6] was “inactive” each time. Besides, the Potency result (in test [7]; in [8]; in test [9]; with Aromatase (Homo sapiens)) was “inactive” each time.

In the case of `Nc1cccc(C(F)(F)F)c1`, the Potency entry in [1], in [2], in [3], in test [5], in test [6] and in test [7] was “inactive” each time. Besides, the Potency result (in test [8]; in test [9]; with Aromatase (Homo sapiens)) was “inactive” each time.

For the molecule `Cc1ccccc1Cl`, the Potency entry in test [1], in test [2], in test [3], in [4], in test [5] and in [6] was “inactive” in each case. For the same molecule, the Potency entry (in test [7]; in [8]; in [9]; with Aromatase (Homo sapiens)) was “inactive” each time.

`COc1c(Cl)ccc(Cl)c1C(=O)O`: the Potency result in test [1], in [2], in [3], in test [4], in test [5] and in [6] was “inactive” in each case. For the same molecule, the Potency result (in [7]; in [8]; in test [9]; with Aromatase (Homo sapiens)) was “inactive” in each case.

With `COc1ccc([C@@H]2CC(=O)c3c(O)cc(O[C@@H]4O[C@H](CO[C@@H]5O[C@@H](C)[C@H](O)[C@@H](O)[C@H]5O)[C@@H](O)[C@H](O)[C@H]4O)cc3O2)cc1OC`, the Potency result in test [1], in [2], in test [3], in test [4], in test [5] and in test [6] was “inactive” throughout. Further, the Potency result (in test [7]; in test [8]; in test [9]; in the test with Aromatase (Homo sapiens)) was “inactive” each time.

With `OCC(O)CS` (stereo unspecified), the Potency result in test [1], in [2], in [3], in test [4], in test [5] and in [6] was “inactive” each time. In addition, the Potency entry (in [8]; in test [9]; in the test with Aromatase (Homo sapiens)) was “inactive” each time. Moreover, in [7], the Potency was 11.9 µM (active) and inactive.
